# Assay results reported in PubChem BioAssay (EPA / NIEHS).
# Inconclusive results are not listed. Activity calls are given as the source filed them. Rule for the calls, unless noted: active = hit-call score of the fitted dose curve at least 0.9, where 1 is the maximum; inconclusive = response in the unintended direction; inactive = score below 0.9.
# Columns and labels:
# [1] = TOX21_PR_BLA_Followup_Agonist_viability: Viability Assessment in the Tox21 HEK293 Progesterone Receptor (PR) Agonism Beta-lactamase Follow-Up Assay (AID 2283935);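 note: signal loss means lower viability so actives are cytotoxic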
# Method in brief: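 Run multiplexed with the beta-lactamase FRET read, this endpoint measures ATP by CellTiter-Glo luminescence (30 min, room temperature). PR-UAS-bla HEK293T cells received compound 6 hr after plating and were then incubated 16 hr at 37C in 2% stripped serum.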
# [2] = TOX21_PR_BLA_Followup_Antagonist_viability: Viability Assessment in the Tox21 HEK293 Progesterone Receptor (PR) Antagonism Beta-lactamase Follow-Up Assay (AID 2283936);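 note: cells exposed to compound with R5020 agonist for 16 h; hits lower the luminescence signal meaning cytotoxicity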
# Method in brief: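 PR-UAS-bla HEK293T cells in medium with 2% charcoal-stripped FBS were treated with compounds plus R5020 for 16 hr at 37C. After the beta-lactamase read, CellTiter-Glo was added to the same wells and luminescence read after 30 min at room temperature.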
# PGR (gene 5241) = PGR (gene 5241) (UniProt P06401); assay: TOX21_PR_LUC_Followup_Agonist: Tox21 HEK293 Progesterone Receptor (PR) Agonism Luciferase Follow-Up Assay (AID 2283937; active = hit-call score of the fitted dose curve at least 0.9, where 1 is the maximum; inactive = score below 0.9)
# Method in brief: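 Agonism scored as luciferase induction over DMSO, read by ONE-Glo after 30 min at RT. Compounds were incubated 16 h at 37C on HEK293-PR-A-luc cells (3,000/well, pre-plated 5 h) previously grown 5 days in charcoal-stripped serum.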
# [3] = TOX21_PR_LUC_Followup_Antagonist_viability: Viability Assessment in the Tox21 HEK293 Progesterone Receptor (PR) Antagonism Luciferase Follow-Up Assay (AID 2283940)
# Method in brief: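 Viability counter-readout: cellular ATP measured by luciferase luminescence after 16 h compound exposure at 37C of HEK293-PR-A-luc cells, which had been cultured in charcoal-stripped serum and seeded 5 h beforehand.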
# [4] = TOX21_PR_LUC_Followup_Agonist_viability: Viability Assessment in the Tox21 HEK293 Progesterone Receptor (PR) Agonism Luciferase Follow-Up Assay (AID 2283941);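 note: loss of signal means cytotoxicity so actives lower viability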
# Method in brief: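 Cytotoxicity counter-readout in the PR-A luciferase reporter line HEK293, with 16 h compound exposure at 37C after cells were cultured in charcoal-stripped serum. Cellular ATP quantified by CellTiter-Glo luminescence.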
# [5] = CCTE_Simmons_MITO_basal_resp_rate: CCTE's HepG2 Seahorse XF Respirometric Screening Assay at Basal Respiratory State, Simmons Lab (AID 2284001; active = hit-call score of the fitted dose curve at least 0.9, where 1 is the maximum; inactive = score below 0.9); settings: actives raise or lower the signal
# Method in brief: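 Readout is oxygen consumption rate after test compound injection, measured by Seahorse XF in HepG2 cells. Seven concentrations from 125 nM up to 100 uM final are tested, and activity in either direction is fitted against DMSO.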
# [6] = CCTE_Simmons_MITO_max_resp_rate: CCTE's HepG2 Seahorse XF Respirometric Screening Assay at Maximal Respiratory State [uncoupled], Simmons Lab (AID 2284002; active = hit-call score of the fitted dose curve at least 0.9, where 1 is the maximum; inactive = score below 0.9); settings: actives raise or lower the signal
# Method in brief: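 Uncoupled (FCCP) respiration of HepG2 cells served as the endpoint, with measurements at 6-minute intervals across a 72-minute run and compounds dosed at 7 concentrations up to 100 uM final.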
# [7] = CCTE_Simmons_MITO_inhib_resp_rate: CCTE's HepG2 Seahorse XF Respirometric Screening Assay at Inhibited Respiratory State [full ETC block], Simmons Lab (AID 2284006; active = hit-call score of the fitted dose curve at least 0.9, where 1 is the maximum; inactive = score below 0.9); settings: actives raise or lower the signal
# Method in brief: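 This endpoint is the respiration rate remaining after rotenone/antimycin A block, in HepG2 cells on a Seahorse XF96. Chemicals spanned 125 nM–100 uM final, in three biological replicates. OCR was read every 6 minutes for 72 minutes and compared with DMSO vehicle.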
# [8] = molecular target: Nucleoli Translocation, AR (gene 367) (UniProt P10275); assay: UPITT_HCI_U2OS_AR_TIF2_Nucleoli_Antagonist: University of Pittsburgh U2OS Androgen Receptor-Transcriptional Intermediary Factor 2 (AR-TIF2) Antagonism High Content Imaging Assay for Nucleoli Translocation (AID 2283997)
# Method in brief: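 An antagonist-mode imaging screen: engineered U2OS (AR-RFP, TIF2-GFP) exposed to 20 uM compound, 0.2% DMSO. Activity reflects nucleolar red fluorescence change relative to DHT baseline.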
# [9] = molecular target: Nucleoli Translocation, AR (gene 367) (UniProt P10275); assay: UPITT_HCI_U2OS_AR_TIF2_Nucleoli_Agonist: University of Pittsburgh U2OS Androgen Receptor-Transcriptional Intermediary Factor 2 (AR-TIF2) Agonism High Content Imaging Assay for Nucleoli Translocation (AID 2283998)
# Method in brief: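 High-content images quantify nucleolar accumulation of RFP-fused AR in cells also expressing GFP-TIF2; the endpoint is fitted as signal gain versus DMSO controls across final concentrations of 0.195 to 50 uM.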
# [10] = molecular target: Ratio of Nucleoli Translocation and Cytoplasm, AR (gene 367) (UniProt P10275); assay: UPITT_HCI_U2OS_AR_TIF2_Nucleoli_Cytoplasm_Ratio_Antagonist: University of Pittsburgh U2OS Androgen Receptor-Transcriptional Intermediary Factor 2 (AR-TIF2) Antagonism High Content Imaging Assay for Ratio of Nucleoli Translocation and Cytoplasm (AID 2283999);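 note: antagonists lower the DHT-driven ratio of nucleolar to cytoplasmic red signal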
# Method in brief: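 High-content imaging of red fluorescence ratio, nucleoli versus cytoplasm, in U2OS expressing AR-RFP and TIF2-GFP, fitted relative to DHT. Compounds tested once at 20 uM final, then 0.195 to 50 uM final in serial dilution.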
# [11] = molecular target: Ratio of Nucleoli Translocation and Cytoplasm, AR (gene 367) (UniProt P10275); assay: UPITT_HCI_U2OS_AR_TIF2_Nucleoli_Cytoplasm_Ratio_Agonist: University of Pittsburgh U2OS Androgen Receptor-Transcriptional Intermediary Factor 2 (AR-TIF2) Agonism High Content Imaging Assay for Ratio of Nucleoli Translocation and Cytoplasm (AID 2284000);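 note: hits raise the red nucleolar to cytoplasm ratio above vehicle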
# Method in brief: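 Primary screen at 20 uM final (0.2% DMSO), then triplicate confirmation and dose-response from 0.195 to 50 uM final (0.5% DMSO). Cells: U2OS with AR-RFP and TIF2-GFP. Endpoint is the nucleoli/cytoplasm red-fluorescence ratio, gain-of-signal vs DMSO.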
# [12] = molecular target: Thyroid hormone receptor alpha (Rattus norvegicus) + Thyroid hormone receptor beta (Rattus norvegicus) (UniProt P18113+P63059); assay: TOX21_TR_LUC_GH3_Agonist_Followup: Tox21 GH3 Thyroid Hormone Receptor Agonism Luciferase Follow-Up Assay (AID 2283939)
# Method in brief: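 Agonist-mode confirmatory run: 15 concentrations (5 nM to 92 uM final) on GH3 rat pituitary cells, 24 h at 37C/5% CO2, T3 as positive control. Luminescence read with ONE-Glo after 30 min.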
# THRA (gene 7067) = THRA (gene 7067) (UniProt P10827); assay: TOX21_TRA_COA_Agonist_Followup_ratio: Tox21 Thyroid Hormone Receptor alpha Agonism through Coactivator Recruitment Follow-Up Assay, Ratio (AID 2283948; active = hit-call score of the fitted dose curve at least 0.9, where 1 is the maximum; inactive = score below 0.9)
# Method in brief: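 Agonist-mode biochemical TR-FRET with TRα LBD and SRC-2 coactivator peptide; activity expressed as percent of T3 response over DMSO baseline.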
# [13] = TOX21_TRB_BLA_Agonist_Followup_viability: Viability Assessment in the Tox21 Thyroid Hormone Receptor beta Agonism Beta-lactamase (BLA) Follow-Up Assay (AID 2283956)
# Method in brief: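 Viability was read as CellTiter-Glo luminescence in the same wells as the TRb-bla agonist read-out. HEK293T GAL4-TRb LBD cells were treated for 18 h (37C, 5% CO2) at 11 concentrations in triplicate. Fits were bidirectional versus DMSO baseline.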
# THRB (gene 7068) [14] = molecular target: THRB (gene 7068) (UniProt P10828); assay: TOX21_TRB_COA_Agonist_Followup_ratio: Tox21 Thyroid Hormone Receptor beta Agonism through Coactivator Recruitment Follow-Up Assay, Ratio (AID 2283963; active = hit-call score of the fitted dose curve at least 0.9, where 1 is the maximum; inactive = score below 0.9)
# Method in brief: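 Agonism is measured as coactivator recruitment in a purified-protein TR-FRET format, using GST-TRβ LBD at 5.0 nM, fluorescein-SRC-2 peptide at 200 nM and Tb-labeled anti-GST antibody at 2 nM. Values are 520:495 nm ratios relative to DMSO (0%) and T3 (100%).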
# [15] = molecular target: Retinoic acid receptor RXR-alpha (Homo sapiens) (UniProt P19793); assay: TOX21_TR_RXR_BLA_Agonist_Followup_ratio: Tox21 Thyroid Hormone Receptor beta Retinoid X Receptor alpha (RXRa) Agonism Beta-lactamase (BLA) Follow-Up Assay, Ratio (AID 2283968)
# Method in brief: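 Agonist mode: compounds given to RXRa-bla HEK293T cells at 11 concentrations, triplicate, 16 h at 37C/5% CO2. Readout is the 460:530 nm blue/green ratio after 2 h substrate loading at room temperature; DMSO baseline, 9-cis retinoic acid control.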
# [16] = TOX21_TR_RXR_BLA_Agonist_Followup_viability: Viability Assessment in the Tox21 Thyroid Hormone Receptor beta Retinoid X Receptor alpha (RXRa) Agonism Beta-lactamase (BLA) Follow-Up Assay (AID 2283970)
# Method in brief: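 CellTiter-Glo ATP luciferase read-out of cell viability, multiplexed with the beta-lactamase reporter run. RXRa-bla HEK293T cells in charcoal-stripped serum medium were exposed 16 h at 37C; data fitted both directions relative to DMSO.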
# THRB (gene 7068) [17] = molecular target: THRB (gene 7068) (UniProt P10828); assay: TOX21_TRB_BLA_Agonist_Followup_ratio: Tox21 Thyroid Hormone Receptor beta Agonism Beta-lactamase (BLA) Follow-Up Assay, Ratio (AID 2283954)
# Method in brief: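 Agonist mode: compounds (11-point, triplicate) incubated 18 h with HEK293T cells carrying GAL4-DBD/human TRβ-LBD and UAS-β-lactamase. Blue/green (460/530 nm) FRET ratio read after 2 h CCF4-AM loading; CellTiter-Glo viability run in the same plates.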
# DIO1 (gene 1733) = assay: CCTE_GLTED_hDIO1: CCTE's human Deiodinase 1 (DIO1) Inhibition Assay, Great Lakes Toxicology and Ecology Division (GLTED) Lab (AID 2283987);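 note: isolated human DIO1 enzyme in a cell-free setup rather than cells; enzyme activity read as free iodide liberated from substrate via Sandell-Kolthoff colorimetry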
# Method in brief: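 Chemicals are tested on human DIO1 without cells for 3 h. Uninhibited enzyme frees iodide, which speeds cerium(IV) reduction by arsenic and is read by spectrophotometry.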
# Sequence of Retinoic acid receptor RXR-alpha (Homo sapiens) (P19793 whole entry, looked up): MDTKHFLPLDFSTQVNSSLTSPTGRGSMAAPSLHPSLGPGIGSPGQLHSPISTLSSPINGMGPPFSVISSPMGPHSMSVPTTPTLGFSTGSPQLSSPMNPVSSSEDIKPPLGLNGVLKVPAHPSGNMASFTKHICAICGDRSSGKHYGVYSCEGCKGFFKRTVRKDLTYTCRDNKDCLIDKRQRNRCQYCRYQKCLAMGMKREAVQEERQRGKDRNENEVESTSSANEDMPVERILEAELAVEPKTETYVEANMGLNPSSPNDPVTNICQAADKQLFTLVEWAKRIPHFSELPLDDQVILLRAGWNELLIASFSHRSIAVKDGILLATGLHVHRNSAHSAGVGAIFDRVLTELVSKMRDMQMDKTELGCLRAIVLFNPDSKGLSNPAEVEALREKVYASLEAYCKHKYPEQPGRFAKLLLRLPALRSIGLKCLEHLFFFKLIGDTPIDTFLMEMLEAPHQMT
# Sequence of Thyroid hormone receptor alpha (Rattus norvegicus) + Thyroid hormone receptor beta (Rattus norvegicus) (P63059 whole entry, looked up): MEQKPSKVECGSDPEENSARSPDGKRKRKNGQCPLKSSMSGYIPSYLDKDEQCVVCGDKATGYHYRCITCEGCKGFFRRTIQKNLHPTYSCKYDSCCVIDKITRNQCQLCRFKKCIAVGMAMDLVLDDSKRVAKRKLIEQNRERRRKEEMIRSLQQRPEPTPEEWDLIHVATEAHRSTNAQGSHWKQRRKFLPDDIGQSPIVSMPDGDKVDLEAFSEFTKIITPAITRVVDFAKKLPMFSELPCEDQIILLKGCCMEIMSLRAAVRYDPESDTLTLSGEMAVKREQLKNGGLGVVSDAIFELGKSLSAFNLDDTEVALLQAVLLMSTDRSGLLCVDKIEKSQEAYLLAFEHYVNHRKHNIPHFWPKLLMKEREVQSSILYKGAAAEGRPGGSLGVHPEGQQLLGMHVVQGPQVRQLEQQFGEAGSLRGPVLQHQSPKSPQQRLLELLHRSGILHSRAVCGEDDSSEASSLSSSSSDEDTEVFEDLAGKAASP
# Sequence of Thyroid hormone receptor alpha (Rattus norvegicus) + Thyroid hormone receptor beta (Rattus norvegicus) (P18113 whole entry, looked up): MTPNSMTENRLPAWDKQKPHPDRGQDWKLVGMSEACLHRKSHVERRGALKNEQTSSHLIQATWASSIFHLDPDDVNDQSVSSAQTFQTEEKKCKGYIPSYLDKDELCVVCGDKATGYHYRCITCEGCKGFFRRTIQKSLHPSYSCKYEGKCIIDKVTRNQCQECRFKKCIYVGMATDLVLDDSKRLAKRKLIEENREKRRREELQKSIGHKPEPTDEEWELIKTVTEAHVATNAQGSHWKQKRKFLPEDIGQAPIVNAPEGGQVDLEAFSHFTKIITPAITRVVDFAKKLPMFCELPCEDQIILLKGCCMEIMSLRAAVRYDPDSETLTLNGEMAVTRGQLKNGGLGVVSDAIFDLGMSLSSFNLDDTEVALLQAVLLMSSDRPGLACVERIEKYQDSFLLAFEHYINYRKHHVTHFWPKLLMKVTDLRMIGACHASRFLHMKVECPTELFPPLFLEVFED
# Sequence of THRA (gene 7067) (P10827 whole entry, looked up, the tested form may be a part): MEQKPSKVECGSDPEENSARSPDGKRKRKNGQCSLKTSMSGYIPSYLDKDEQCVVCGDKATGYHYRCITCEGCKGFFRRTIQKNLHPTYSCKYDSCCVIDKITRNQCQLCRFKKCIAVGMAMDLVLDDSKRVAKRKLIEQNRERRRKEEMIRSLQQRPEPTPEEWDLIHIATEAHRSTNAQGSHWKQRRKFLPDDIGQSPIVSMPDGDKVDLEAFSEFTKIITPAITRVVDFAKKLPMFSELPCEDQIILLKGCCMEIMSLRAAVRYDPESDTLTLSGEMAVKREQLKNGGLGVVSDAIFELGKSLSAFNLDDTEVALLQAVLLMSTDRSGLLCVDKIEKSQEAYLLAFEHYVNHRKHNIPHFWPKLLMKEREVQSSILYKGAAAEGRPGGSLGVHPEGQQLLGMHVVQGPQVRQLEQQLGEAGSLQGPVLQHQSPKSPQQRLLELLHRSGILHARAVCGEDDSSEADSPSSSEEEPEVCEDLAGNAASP
# Sequence of THRB (gene 7068) (P10828 whole entry, looked up, the tested form may be a part): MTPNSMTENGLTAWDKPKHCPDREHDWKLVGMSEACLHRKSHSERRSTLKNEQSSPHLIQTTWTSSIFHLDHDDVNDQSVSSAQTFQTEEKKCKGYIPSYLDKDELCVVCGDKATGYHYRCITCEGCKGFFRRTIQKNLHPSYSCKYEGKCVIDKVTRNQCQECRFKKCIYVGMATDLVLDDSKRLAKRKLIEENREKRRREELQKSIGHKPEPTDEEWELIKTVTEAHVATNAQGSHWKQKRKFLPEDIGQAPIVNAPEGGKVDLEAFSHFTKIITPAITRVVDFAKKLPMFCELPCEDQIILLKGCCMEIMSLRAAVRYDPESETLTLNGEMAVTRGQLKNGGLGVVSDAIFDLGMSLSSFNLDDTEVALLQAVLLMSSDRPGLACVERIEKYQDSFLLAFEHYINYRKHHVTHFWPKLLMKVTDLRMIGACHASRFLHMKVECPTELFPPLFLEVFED
# Sequence of Ratio of Nucleoli Translocation and Cytoplasm, AR (gene 367) (P10275 whole entry, looked up): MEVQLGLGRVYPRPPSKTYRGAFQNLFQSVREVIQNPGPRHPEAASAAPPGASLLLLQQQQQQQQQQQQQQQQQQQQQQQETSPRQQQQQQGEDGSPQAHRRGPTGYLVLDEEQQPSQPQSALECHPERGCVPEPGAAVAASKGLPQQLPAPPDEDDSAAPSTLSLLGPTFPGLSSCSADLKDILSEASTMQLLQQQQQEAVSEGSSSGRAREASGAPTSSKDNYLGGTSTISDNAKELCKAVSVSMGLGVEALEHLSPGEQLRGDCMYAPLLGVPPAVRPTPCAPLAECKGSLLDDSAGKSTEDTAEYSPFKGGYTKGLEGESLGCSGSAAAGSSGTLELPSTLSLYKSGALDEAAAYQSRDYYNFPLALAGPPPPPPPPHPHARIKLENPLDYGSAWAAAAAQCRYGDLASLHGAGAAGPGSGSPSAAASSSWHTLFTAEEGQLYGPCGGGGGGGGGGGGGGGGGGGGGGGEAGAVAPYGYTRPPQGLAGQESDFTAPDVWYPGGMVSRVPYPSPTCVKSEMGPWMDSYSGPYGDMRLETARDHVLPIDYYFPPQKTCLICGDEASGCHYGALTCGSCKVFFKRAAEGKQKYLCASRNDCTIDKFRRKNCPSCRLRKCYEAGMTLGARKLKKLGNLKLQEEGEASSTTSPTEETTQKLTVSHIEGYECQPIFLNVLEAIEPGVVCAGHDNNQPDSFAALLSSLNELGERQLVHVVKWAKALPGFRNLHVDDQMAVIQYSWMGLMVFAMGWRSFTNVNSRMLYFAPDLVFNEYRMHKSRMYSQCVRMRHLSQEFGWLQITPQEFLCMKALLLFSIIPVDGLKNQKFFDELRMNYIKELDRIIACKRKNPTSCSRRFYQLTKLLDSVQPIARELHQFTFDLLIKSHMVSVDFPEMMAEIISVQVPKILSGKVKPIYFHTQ
# Sequence of Nucleoli Translocation, AR (gene 367) (P10275 whole entry, looked up, the tested form may be a part): as the sequence (P10275 whole entry, looked up) above
# Sequence of PGR (gene 5241) (P06401 whole entry, looked up): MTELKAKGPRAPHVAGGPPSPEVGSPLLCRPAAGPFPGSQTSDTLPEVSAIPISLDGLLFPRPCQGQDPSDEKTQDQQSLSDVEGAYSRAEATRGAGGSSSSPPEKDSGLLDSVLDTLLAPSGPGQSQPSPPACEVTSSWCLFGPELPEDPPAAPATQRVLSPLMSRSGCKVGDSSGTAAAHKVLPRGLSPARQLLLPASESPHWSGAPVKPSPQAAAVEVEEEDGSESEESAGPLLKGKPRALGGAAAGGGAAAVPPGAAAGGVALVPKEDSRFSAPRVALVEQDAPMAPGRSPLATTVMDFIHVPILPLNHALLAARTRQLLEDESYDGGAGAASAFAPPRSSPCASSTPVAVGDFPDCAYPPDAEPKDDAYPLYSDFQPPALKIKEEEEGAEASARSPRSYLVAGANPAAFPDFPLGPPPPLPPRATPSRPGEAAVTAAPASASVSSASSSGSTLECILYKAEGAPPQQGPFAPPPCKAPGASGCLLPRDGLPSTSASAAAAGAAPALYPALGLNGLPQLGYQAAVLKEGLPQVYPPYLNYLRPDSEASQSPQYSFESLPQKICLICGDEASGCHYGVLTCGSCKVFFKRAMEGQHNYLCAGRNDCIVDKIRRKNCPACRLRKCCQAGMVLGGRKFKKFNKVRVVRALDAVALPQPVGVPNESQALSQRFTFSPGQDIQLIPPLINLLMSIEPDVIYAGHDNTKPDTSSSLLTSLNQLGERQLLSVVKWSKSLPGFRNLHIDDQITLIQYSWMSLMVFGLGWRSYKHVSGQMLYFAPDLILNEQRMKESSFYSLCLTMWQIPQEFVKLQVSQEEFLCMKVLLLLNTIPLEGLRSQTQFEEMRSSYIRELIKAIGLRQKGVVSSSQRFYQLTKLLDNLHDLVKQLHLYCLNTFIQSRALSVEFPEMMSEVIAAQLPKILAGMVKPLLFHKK
smiles,measurement,setting,value
CC(C)CC(C)(c1ccc(O)cc1)c1ccc(O)cc1,outcome,[1],inactive
same,outcome,[2],inactive
same,outcome,PGR (gene 5241),inactive
same,outcome,[3],inactive
same,outcome,[4],inactive
O=C(O)C1(c2ccc3c(c2)OC[C@H](Cc2ccc(-c4ccccc4)cc2)[C@H]3O)CCCC1,AC50,[5],5.21 µM (active)
same,AC50,[6],8.48 µM (active)
same,outcome,[7],inactive
O=C(NC(=O)c1c(F)cccc1F)Nc1cc(Cl)c(OC(F)(F)C(F)C(F)(F)F)cc1Cl (configuration not stated),outcome,[8],inactive
same,outcome,[9],inactive
same,outcome,[10],inactive
same,outcome,[11],inactive
O=C(O)COc1cc(Cl)c(Cl)cc1Cl,outcome,[8],inactive
same,outcome,[11],inactive
CCCSP(=S)(OCC)Oc1ccc(Cl)cc1Cl (configuration not stated),outcome,[1],inactive
same,outcome,[2],inactive
O=C(N[C@H]1CN2CCC1CC2)c1ccc2c(c1)OCCO2,outcome,[8],inactive
same,outcome,[9],inactive
same,outcome,[11],inactive
CCOP(=S)(OCC)OP(=S)(OCC)OCC,AC50,[8],72.1 µM (active)
same,outcome,[9],inactive
same,outcome,[10],inactive
same,outcome,[11],inactive
N#CCC#N,outcome,[8],inactive
same,outcome,[10],inactive
CNC(=O)O/N=C/C(C)(C)S(C)(=O)=O,outcome,[8],inactive
same,outcome,[9],inactive
same,outcome,[10],inactive
same,outcome,[11],inactive
CC1(C)COP(Oc2ccccc2)OC1,outcome,[12],inactive
same,outcome,THRA (gene 7067),inactive
same,outcome,[13],inactive
same,outcome,THRB (gene 7068) [14],inactive
same,outcome,[15],inactive
same,outcome,[16],inactive
O=C(Cl)OCCOCCOC(=O)Cl,outcome,[12],inactive
same,outcome,THRA (gene 7067),inactive
same,outcome,THRB (gene 7068) [17],inactive
same,outcome,[13],inactive
same,outcome,THRB (gene 7068) [14],inactive
same,outcome,[15],inactive
OC(Cc1ccccc1Cl)(Cn1[nH]cnc1=S)C1(Cl)CC1 (configuration not stated),outcome,[8],inactive
same,outcome,[9],inactive
same,outcome,[10],inactive
same,outcome,[11],inactive
CN(C)c1ccc(N=O)cc1,outcome,THRA (gene 7067),inactive
same,outcome,[13],inactive
same,outcome,THRB (gene 7068) [14],inactive
same,AC50,[16],49.6 µM (active)
O=C1c2ccccc2C(=O)C1C(=O)C(c1ccccc1)c1ccc(Cl)cc1 (configuration not stated),AC50,DIO1 (gene 1733),19.8 µM (active)
same,AC50,[8],50 µM (active)
same,outcome,[9],inactive
same,outcome,[10],inactive
same,outcome,[11],inactive
O=S(=O)(Oc1ccc(Cl)cc1)c1ccc(Cl)cc1,outcome,[1],inactive
same,outcome,[2],inactive
same,outcome,[4],inactive
c1csc(-c2ccc(-c3cccs3)s2)c1,outcome,[12],inactive
same,outcome,THRA (gene 7067),inactive
same,outcome,THRB (gene 7068) [17],inactive
same,outcome,[13],inactive
same,outcome,THRB (gene 7068) [14],inactive
same,outcome,[16],inactive
Oc1c(Cl)cc(Cl)cc1Cl,AC50,[5],77 µM (active)
same,outcome,[6],inactive
same,outcome,[7],inactive
Cc1cc(Cl)ccc1OCCCC(=O)O,outcome,[9],inactive
same,outcome,[11],inactive
C=CC(=O)[O][Sn]([CH2]CCC)([CH2]CCC)[CH2]CCC,outcome,THRA (gene 7067),inactive
same,outcome,THRB (gene 7068) [17],inactive
same,outcome,[13],inactive
same,outcome,THRB (gene 7068) [14],inactive
same,AC50,[15],0.137 µM (active)
same,AC50,[16],9.68 µM (active)
CCCSP(=S)(OCC)Oc1ccc(SC)cc1 (configuration not stated),outcome,[1],inactive
same,outcome,[2],inactive
Oc1cc(Cl)c(Cl)cc1Cl,AC50,[6],75.4 µM (active)
same,outcome,[7],inactive
Nc1ccc(-c2ccccc2)cc1,outcome,[1],inactive
same,outcome,[2],inactive
same,outcome,[3],inactive
same,outcome,[4],inactive
C=CC(Cl)CCl (configuration not stated),outcome,[8],inactive
same,outcome,[10],inactive
same,outcome,[11],inactive
CCOP(=S)(OCC)Oc1ccc(Cl)cc1Cl,outcome,[1],inactive
same,outcome,[3],inactive
same,outcome,[4],inactive
O=[N+]([O-])c1ccc(Nc2ccccc2)cc1,outcome,[1],inactive
same,outcome,[2],inactive
same,outcome,[3],inactive
same,outcome,[4],inactive
